Most compounds without a hit are left out; they make up all but 4.4% or so of the library.
12-hLO inh: 12-hLO (ALOX12) enzyme inhibition. purified 12-hLO, xylenol orange hydroperoxide absorbance. actives 0.12% (n = 150,000). P18054. AID 1452. Potency, µM (highest dose often 57.1 µM), inactives show at the top dose activity change, negative = inhibition, usual class: inhibitors; further: nearly all actives have a fitted effect of over 55% in size
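Xylenol orange chromogenic assay: hydroperoxide from 12hLO oxidises Fe(II), giving red-shifted Fe(III)-XO absorbance. Conditions: 150 nM enzyme, 40 uM arachidonic acid, 25 mM Hepes pH 7.0, 0.01% Triton X-100, 30 min, room temperature.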
p53ts 39C tox: kills p53ts cells at the nonpermissive temperature; H1299-p53A138V viability at 39C, ATP luminescence, 24 h; Potency, µM (titrated, usually from 46.1 µM), without a hit: at the highest dose activity change, negative = cell killing, usual class: cytotoxic; actives 1.5% (n = 130,000); AID 902; further: nearly all actives have a fitted effect of over 55% in size
HPGD block: blocks human HPGD enzyme activity; P15428; purified HPGD, NADH fluorescence kinetic, PGE2 substrate; Potency, µM, without a hit: at the highest dose activity change, negative = inhibition, usual class: inhibitors; actives 4.3% (n = 150,000); AID 894; active means well fitted inhibition curve with a large enough effect, not every such curve was filed as active; inconclusive means small, poorly fitted or top-dose-only effect, or another doubt; inactive means no such curve, though single readings can be large or run the other way
Target sequence (P15428 whole entry, looked up): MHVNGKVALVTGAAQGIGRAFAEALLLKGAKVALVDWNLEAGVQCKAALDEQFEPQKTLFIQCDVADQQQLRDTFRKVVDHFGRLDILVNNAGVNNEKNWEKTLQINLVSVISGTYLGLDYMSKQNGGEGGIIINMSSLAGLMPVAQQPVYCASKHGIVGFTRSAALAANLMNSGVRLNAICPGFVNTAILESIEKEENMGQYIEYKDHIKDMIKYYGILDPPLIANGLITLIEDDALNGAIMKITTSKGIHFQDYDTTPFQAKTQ
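NADH formation kinetics: reaction with 30 uM PGE2 and 1 mM NAD+ (final), 20 nM enzyme, Tris-HCl pH 8 with Tween 20, after 15 min compound preincubation at room temperature. Fluorescence change, last versus first of five reads.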
p53ts 32C kill: p53ts cell cytotoxicity, permissive temperature. AID 924. actives 0.93% (n = 130,000). Potency, µM (series often up to 46.1 µM), for inactives: top-dose activity change, negative = cytotoxicity, most hits filed as cytotoxic. H1299-p53A138V at 32C, ATP luminescence viability, 24 h;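 further: 0% = DMSO and -100% = full killing by reference compound; nearly all actives have a fitted effect of over 55% in size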
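ATP-content luminescence (ATPlite) read-out after 24 h compound exposure at 32C in H1299-p53A138V cells (600/well). Tested up to 46 uM. Normalized to DMSO (0%) and 100 uM tamoxifen (100% killing); Hill-fit AC50.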
Numbers without * were called inactive; [ ] = another dose, or the depositor's remark. Unless noted, the call rests on the fitted dose curve; in most records, active means well fitted curve in the direction sought with a large enough effect; inconclusive means small, poorly fitted or top-dose-only effect, or another doubt; inactive means no such curve, though single readings can be large; an effect the other way counts as inactive or inconclusive. Unless noted, on the % scale 0 is the no-effect control and ±100 the full control effect; potency means the concentration at half of the fitted maximal effect.

Results for N#C/C(=C\c1ccc(-c2ccc(Cl)c(C(=O)O)c2)o1)c1nc2ccccc2[nH]1 ?
p53ts 39C tox: -9.1%; p53ts 32C kill: inconclusive

How did O=C(c1cc(O)c(O)c([N+](=O)[O-])c1)c1ccccc1F do in these assays?
12-hLO inh: -29.6%; p53ts 39C tox: inconclusive; HPGD block: 14.1µM*; p53ts 32C kill: inconclusive

Results for CCN(C(=O)c1cccn(Cc2ccccc2C)c1=O)c1ccccc1 ?
p53ts 39C tox: -17.3%; p53ts 32C kill: -5.2%

How did O=C1NC(=S)SC1=C1CCCC1 do in these assays?
12-hLO inh: -16.6%; HPGD block: 35.5µM*

How did O=[N+]([O-])c1ccc(Cl)c(/C=N/N2CCN(c3ccccc3)CC2)c1 do in these assays?
12-hLO inh: -1.5%; HPGD block: -24.0%

Results for C=CCOc1c(Br)cc(/C=N/n2c(CC)n[nH]c2=S)cc1Br ?
12-hLO inh: 1.7%; HPGD block: 3.16µM*

What do the screens show for `CC(C)NC(=O)c1ccccc1NC(=O)CS(=O)(=O)Cc1ccccc1`?
12-hLO inh: -5.0%; HPGD block: -8.2%

How did CCN(CC)CCCNC(=O)c1ccc2c(c1)N(Cc1c(F)cccc1Cl)C(=O)c1ccccc1S2 do in these assays?
p53ts 39C tox: 12.6µM*; p53ts 32C kill: -7.7%

What do the screens show for `c1ccc(N2CCN(c3nc4ccccc4n4cnnc34)CC2)cc1`?
12-hLO inh: -2.1%; HPGD block: inconclusive

How did c1ccc(-c2nn3c(C4CCCCC4)nnc3s2)nc1 do in these assays?
12-hLO inh: 1.7%; p53ts 39C tox: 3.7%; HPGD block: -23.6%; p53ts 32C kill: -1.5%

How did O=c1c2c(nc3c(-c4ccc(Cl)cc4)c[nH]n13)CCCC2 do in these assays?
12-hLO inh: 1.6%; p53ts 39C tox: 20µM*; HPGD block: inconclusive; p53ts 32C kill: -15.9%

How did CCCN(CCC)CCCNC(=O)C1CCN(c2nc3ccc(CC)cc3s2)CC1 do in these assays?
p53ts 39C tox: inconclusive; p53ts 32C kill: 12.6µM*

What do the screens show for `c1ccc2[nH]c(SN3CCOCC3)nc2c1`?
12-hLO inh: 7.7%; p53ts 39C tox: -3.0%; HPGD block: 11.2µM*; p53ts 32C kill: -16.5%

What do the screens show for `CC1CCc2nc(NC(=O)C3CCCO3)sc2C1` (stereo unspecified)?
12-hLO inh: -7.2%; p53ts 39C tox: 12.6µM*; HPGD block: -20.7%; p53ts 32C kill: 10µM*

How did CCN(CC)S(=O)(=O)c1ccc2oc(SCC3CN=C(c4ccc(OC)cc4)S3)nc2c1 (stereo unspecified) do in these assays?
12-hLO inh: -4.3%; p53ts 39C tox: -4.1%; HPGD block: 14.1µM*; p53ts 32C kill: -3.5%

How did Clc1ccc(OCc2nn3c(C4CCCCC4)nnc3s2)cc1 do in these assays?
12-hLO inh: -4.4%; p53ts 39C tox: -3.7%; HPGD block: 20µM*; p53ts 32C kill: 26.7%

How did COc1cc(C2c3c(oc4ccc(F)cc4c3=O)C(=O)N2c2nc(C)c(C)s2)cc(OC)c1OC (stereo unspecified) do in these assays?
p53ts 39C tox: -1.2%; p53ts 32C kill: -1.0%

Results for O=C(CCSc1nc(-c2ccco2)cc(C(F)(F)F)n1)NCC1CCCO1 (stereo unspecified) ?
12-hLO inh: 0.4%; p53ts 39C tox: 1.3%; HPGD block: inconclusive; p53ts 32C kill: 2.7%

What do the screens show for `O=Cc1cccc(OC(=O)c2ccc(Cl)cc2Cl)c1`?
12-hLO inh: -20.1%; HPGD block: 15.8µM*

Results for Cc1cc(C)cc(Oc2ccccc2C=O)c1 ?
12-hLO inh: -1.5%; HPGD block: -4.1%

How did Cc1cccc(Cn2cnc3c(nnn3Cc3ccccc3F)c2=O)c1 do in these assays?
12-hLO inh: -7.7%; p53ts 39C tox: -5.0%; HPGD block: 15.8µM*; p53ts 32C kill: -8.7%

How did CC1CCc2c(sc3nc(SCC(=O)NCc4ccco4)nc(N)c23)C1 (stereo unspecified) do in these assays?
12-hLO inh: -13.1%; p53ts 39C tox: inconclusive; HPGD block: 14.1µM*; p53ts 32C kill: inconclusive

What do the screens show for `Cc1ccc(-c2nc(CNC(=O)Nc3ccccc3)c(C)o2)cc1`?
p53ts 39C tox: inconclusive; p53ts 32C kill: -4.3%

Results for CCOC(=O)c1[nH]c(C)c(CCC(=O)N2CCN(c3ccc(Cl)cc3)CC2)c1C ?
p53ts 39C tox: -7.2%; p53ts 32C kill: -1.4%

How did O=C(NCc1ccccn1)C1COc2ccccc2O1 (stereo unspecified) do in these assays?
12-hLO inh: 6.2%; p53ts 39C tox: 12.4%; HPGD block: 14.1µM*; p53ts 32C kill: 10.7%

How did COC(=O)C(CCSC)NC(=O)C1CCN(c2ncnc3c2nc2n3CCCCC2)CC1 (stereo unspecified) do in these assays?
p53ts 32C kill: -11.9%

How did N#Cc1c(N)nc2c(c1-c1ccc3c(c1)OCO3)CCc1ccccc1-2 do in these assays?
12-hLO inh: -1.5%; HPGD block: inconclusive

What do the screens show for `O=C(NCc1ccccc1)c1ccc2c(c1)OCCO2`?
12-hLO inh: -4.0%; p53ts 39C tox: -15.4%; HPGD block: inconclusive; p53ts 32C kill: -4.6%

Results for CCOCc1cc(CN2CCN(c3ccccc3OC)CC2)c(O)c2ncccc12 ?
p53ts 39C tox: 20µM*; p53ts 32C kill: 5.2%

Results for Cc1cc([N+](=O)[O-])nn1CCCC(=O)Nc1sc2c(c1C(N)=O)CCC(C)C2 (stereo unspecified) ?
12-hLO inh: -0.8%; HPGD block: 15.8µM*

Results for O=C(NC(=S)Nc1ccc(N2CCOCC2)cc1)c1cccc(Cl)c1 ?
12-hLO inh: 1.2%; HPGD block: -23.1%

How did CCc1cc2c(nc1CC)CCN(CC/C(C)=N/OCC[C@@H]1C=C[C@H](OC(C)=O)[C@H](COC(C)=O)O1)C2 do in these assays?
p53ts 39C tox: 11.3%[9.22 µM]; p53ts 32C kill: 6.6%[9.22 µM]

Results for CCOc1ccc(CCNC(=O)CCCn2nc(C)c3sc4ccccc4c3c2=O)cc1 ?
p53ts 39C tox: inconclusive; p53ts 32C kill: -16.6%

Results for CCC1CCCCN1C(=O)CSc1n[nH]c(-c2ccccc2Cl)n1 (stereo unspecified) ?
p53ts 39C tox: inconclusive; p53ts 32C kill: -15.0%

How did Cc1nnc(NC(=O)C2CCCO2)s1 (stereo unspecified) do in these assays?
12-hLO inh: 5.3%; p53ts 39C tox: 34.7%; HPGD block: 12.6µM*; p53ts 32C kill: -12.6%

How did CC(Oc1ccc(Cl)cc1Cl)C(=O)NC1CCSC1=O (stereo unspecified) do in these assays?
12-hLO inh: -0.1%; p53ts 39C tox: -5.8%; HPGD block: 14.1µM*; p53ts 32C kill: 1.4%

What do the screens show for `C/C(=N\NC(=O)c1csc(C)c1C)c1ccco1`?
12-hLO inh: 0.3%; p53ts 39C tox: inconclusive; HPGD block: inconclusive; p53ts 32C kill: inconclusive

Source: PubChem (National Center for Advancing Translational Sciences (NCATS))
